# Measured values published in publication PMC4336329 (PLoS ONE, 2015).
# The campaign covered roughly 310,000 compounds. About 14,000 (4.5%) showed an effect of 50% or more. Effects have a minus sign here. The sample holds strong results, similar compounds and a random draw of the others, so the mix is not that of the screen.
# Molecular target: human ether-à-go-go-related gene (hERG) potassium channel (human, UniProt Q12809)
# Test: primary screen, population patch clamp on CHO cells stably expressing hERG; higher = less effect of the substance
# 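Further: peak tail current of the secondary pulse compared with the same well before compound.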
# Sequence of human ether-à-go-go-related gene (hERG) potassium channel (Q12809 whole entry, looked up): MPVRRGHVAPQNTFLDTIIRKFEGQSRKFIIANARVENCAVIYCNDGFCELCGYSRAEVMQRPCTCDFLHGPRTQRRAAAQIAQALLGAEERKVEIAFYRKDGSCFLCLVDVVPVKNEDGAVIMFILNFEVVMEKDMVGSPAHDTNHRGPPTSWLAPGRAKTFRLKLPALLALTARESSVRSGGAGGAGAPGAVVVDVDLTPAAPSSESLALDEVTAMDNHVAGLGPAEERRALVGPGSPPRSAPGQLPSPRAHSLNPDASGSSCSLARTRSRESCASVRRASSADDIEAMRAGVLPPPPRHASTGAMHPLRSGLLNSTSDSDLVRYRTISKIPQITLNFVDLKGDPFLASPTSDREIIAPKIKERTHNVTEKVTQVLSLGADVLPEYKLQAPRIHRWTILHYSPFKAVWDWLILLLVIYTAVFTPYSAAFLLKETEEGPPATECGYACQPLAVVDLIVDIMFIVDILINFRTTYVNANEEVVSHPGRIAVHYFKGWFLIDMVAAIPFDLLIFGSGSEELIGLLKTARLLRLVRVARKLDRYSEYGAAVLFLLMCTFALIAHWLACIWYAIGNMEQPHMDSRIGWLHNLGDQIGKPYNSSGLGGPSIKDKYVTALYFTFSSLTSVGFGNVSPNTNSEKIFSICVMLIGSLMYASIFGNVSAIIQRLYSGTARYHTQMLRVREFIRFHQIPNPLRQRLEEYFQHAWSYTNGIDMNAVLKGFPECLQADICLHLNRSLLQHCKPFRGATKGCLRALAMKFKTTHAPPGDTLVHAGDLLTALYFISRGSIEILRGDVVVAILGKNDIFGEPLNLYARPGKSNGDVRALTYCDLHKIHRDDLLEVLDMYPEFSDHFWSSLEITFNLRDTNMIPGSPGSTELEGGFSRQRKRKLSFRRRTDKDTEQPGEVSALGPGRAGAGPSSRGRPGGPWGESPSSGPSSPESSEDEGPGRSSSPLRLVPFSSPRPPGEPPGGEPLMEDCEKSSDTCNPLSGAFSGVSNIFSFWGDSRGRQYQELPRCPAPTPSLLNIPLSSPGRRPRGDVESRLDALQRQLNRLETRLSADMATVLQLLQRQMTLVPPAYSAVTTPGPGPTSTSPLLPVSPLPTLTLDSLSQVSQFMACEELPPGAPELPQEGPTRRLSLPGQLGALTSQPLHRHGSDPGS
row,Compound,"hERG current change (%, negative = inhibition) at 10uM"
1,O=C(c1cc(C2CC2)nn1-c1ccccc1)N1CCN(S(=O)(=O)c2cccc(F)c2)CC1,-28.1%
2,Cc1ccc(N2CC(C(=O)N3CCC(c4nc5ccccc5[nH]4)CC3)CC2=O)cc1C (stereo not shown),-46.2%
3,Cc1ccc2[nH]c(=O)c(CN(Cc3cccs3)C(=S)NCC3CCCO3)cc2c1 (stereo not shown),8.11%
4,COc1ccc(CCN(Cc2ccc(C(C)C)cc2)S(=O)(=O)c2ccc(S(=O)(=O)N(C)C)cc2)cc1OC,-11.1%
5,COc1ccc(-c2csc(N(CCCN(C)C)C(=O)c3ccccc3Cl)n2)cc1.Cl,-67.3%
6,Fc1ccc(OCCOCCN2CCNCC2)cc1.O=C(O)C(=O)O,6.98%
7,CC(=O)c1ccc(N2CCN(C(=O)/C=C/c3ccc(S(=O)(=O)N4CCOCC4)cc3)CC2)cc1,-30.3%
8,Cc1oc(-c2ccc(Cl)cc2)nc1CN1CCCN(C(=O)c2ccco2)CC1,-72.4%
9,O=c1[nH]c2ccccc2c2nc(-c3cccc(S(=O)(=O)N4CCCC4)c3)nn12,21.2%
10,O=C(CCCNS(=O)(=O)c1cccc2nsnc12)N1CCCCC1,10.7%
11,CCCCN1CC(=O)N2[C@H]3c4ccccc4OC[C@@H]3[C@H](c3ccccc3)[C@]2(C)C1=O,-19.9%
12,O=C(COC(=O)/C=C/c1cccc(Br)c1)NC1CC1,-2.84%
13,CN(C(=O)/C=C/c1ccccc1)C1CCS(=O)(=O)C1 (stereo not shown),-0.518%
14,Cc1ccc(S(=O)(=O)N2CCOCC2)cc1C(=O)OCCOc1cccc(Cl)c1,-9.45%
15,CCC(C)N=CC1=C(O)CC(c2ccccc2)CC1=O (stereo not shown),-4.11%
16,Cc1ccc(C(C)NC(=O)Cc2cccs2)cc1C (stereo not shown),-44.2%
17,CC(=O)c1cc(CN2CCC(n3nccc3NC(=O)c3ccccc3)CC2)cs1,-10.9%
18,Cc1nc(CN(C)C(=O)C2CCC(=O)N(CCc3cccc(F)c3)C2)cs1 (stereo not shown),-7.62%
19,CC(/C=N/NC(=O)c1nnn(-c2nonc2N)c1C(C)C)=C\c1ccco1,8.07%
20,COc1ccc(OC(C)C(=O)Nc2ccc([N+](=O)[O-])cc2)cc1 (stereo not shown),3.6%
21,CCCNC(=O)c1oc2ccc3c(c2c1C)C=CC(C)(C)O3,0.704%
22,COc1ccc(Cc2nc3ccc(C(=O)NCCCSC)cc3o2)cc1OC,0.503%

row,Compound,"hERG current change (%, negative = inhibition) at 10uM"
1,CCCCOc1ccc(CCN)cc1Cl.Cl,-13.7%
2,CCC1C(=O)CC(c2ccccc2)NC1c1ccccc1 (stereo not shown),-21.4%
3,Cc1cc2ncn(/N=C/c3ccc([N+](=O)[O-])o3)c2cc1C,-0.858%
4,COc1ccccc1/C=C1\C(=O)Nc2ccccc21,2.99%
5,O=C(Nc1ccccn1)c1ccc2c(c1)OCCO2,11.5%
6,O=C(CCN1CCN(C(c2ccccc2)c2ccccc2)CC1)N/N=C/c1ccc(O)cc1,-54.8%
7,Cc1cc(N2CCN(Cc3cn(C)nc3-c3cccc(Cl)c3)CC2)cc(C)n1,-65%
8,Cc1ccc(C(=O)N2CCN(Cc3nc4sc5c(c4c(=O)[nH]3)CCCC5)CC2)cc1,-76%
9,O=C(C1CCN(c2nnc(-n3cccc3)s2)CC1)N1CCOCC1,-13.9%
10,Cc1cccc(-c2nnc(SCC(=O)Nc3cc(C)on3)n2C)c1,1.68%
11,CCOc1ccc(NC(=O)CSc2cn[nH]n2)cc1,3.89%
12,CCN(CC)c1ccc(C(=O)c2ccccc2C(=O)O)c(O)c1,3.8%
13,CC(=O)Nc1cccc(NC(=O)CSc2nc(=O)n(CCN3CCOCC3)c3c2CCCC3)c1,0.233%
14,CC1(OC(=O)C2CCCC2)C(=O)C=C2C=C(c3ccsc3)N(Cc3ccccc3)C=C2C1=O (stereo not shown),-52.5%
15,O=C(Nc1ccc(F)cc1)N1CCN(CCc2ccccc2)CC1,-52.3%
16,Cc1cc2ncn(CC(O)COc3cccc(C(=O)O)c3)c2cc1C (stereo not shown),-10.8%
17,O=c1cc(N2CCN(c3ccccc3F)CC2)[nH]c(=O)n1-c1ccc(Br)cc1,-16.7%
18,COC(=O)c1ccc(-c2noc(CN(C)CC3CCCCO3)n2)cc1 (stereo not shown),11.3%
19,CC(C)(C)N(Cc1cc2ccccc2[nH]c1=O)C(=O)C1CCCCC1,-11.9%
20,CCCNC(=O)c1ccc(N2CCC3(CC2)CC(c2ccccc2)=NO3)c(NC(=O)c2cccc(OC)c2)c1,-68.6%
21,CN1C[C@@H]2C[C@@H](c3cccn3-c3nccs3)N3CCC[C@@]23C1=O,-19.2%
22,COCCSc1nnc(NC(=O)c2cc(C(=O)OC)cc([N+](=O)[O-])c2)s1,11.4%

row,Compound,"hERG current change (%, negative = inhibition) at 10uM"
1,O=C(CSc1n[nH]c(-c2ccco2)n1)Nc1sc2c(c1C(=O)Nc1ccccc1)CCCC2,-41%
2,CCCCOc1ccccc1C(=O)NCCCCCC(=O)O,10.3%
3,COc1ccc(Cc2ccc(OC)c(N)c2)cc1N,-52.6%
4,O=C(O)[C@@H](c1ccccc1)N1Cc2ccccc2C1=O,17.2%
5,O=C(CN1CCCC1)Nc1ccc(F)cc1,23.3%
6,Cc1c[n+](CC(=O)c2ccccc2)cs1.[Br-],22%
7,Cc1ccc(-c2noc(C3CCCN(C(=O)c4ccccc4Br)C3)n2)o1 (stereo not shown),-42.6%
8,O=S(=O)(c1ccc(F)c(F)c1)N1CCN(Cc2ccc3c(c2)OCO3)CC1,-51.4%
9,Cc1ccc(SCC(=O)N2CCC(C(N)=O)CC2)cc1,13.2%
10,COc1cc(/C=N/NC(=O)CCN2CCCCC2)ccc1O,-12%
11,CCn1cc(C(=O)NCC2CCCO2)c(=O)c2cc(S(=O)(=O)N(C)C3CCCCC3)ccc21 (stereo not shown),-31.6%
12,CN(c1ccc(C(=O)N2CCN(Cc3ccc4c(c3)OCO4)CC2)cc1)S(=O)(=O)c1ccccc1,-38.3%
13,Cc1cccc(OCC(O)CN2CCN(CCN3C(=O)c4cccc5cccc(c45)C3=O)CC2)c1C (stereo not shown),-35.7%
14,CCOC(=O)c1c(C)[nH]c(C(=O)OCC(=O)Nc2ccc(Cl)cn2)c1C,6.52%
15,Cc1oc2c(c(C)cc3oc(=O)c(CC(=O)N[C@@H](CC(C)C)C(=O)O)c(C)c32)c1C,15.8%
16,COc1ccc(F)cc1C(=O)C1CCCN(Cc2ccc(Sc3nncn3C)o2)C1 (stereo not shown),12.6%
17,CCc1nnc(NS(=O)(=O)c2ccc(Nc3ccc([N+](=O)[O-])c4nonc34)cc2)s1,46.6%
18,COc1ccc(-c2nc(CN3CCN(C(=O)c4ccco4)CC3)c(C)o2)cc1OC,1.8%
19,Cc1cc(O)cc(=O)n1Cc1ccccc1,12%
20,CCOC(=O)C1(Cc2ccc(Cl)cc2)CCN(C(=O)c2cc(C)nc(C)n2)CC1,-38.1%
21,CC(=O)N1CCN(c2ccc(NC(=O)c3ccccc3C)cc2)CC1,-0.597%
22,CC(C)(C)c1nnc(NC(=O)c2cc(-c3ccccc3)nc3ccccc23)s1,17.3%

row,Compound,"hERG current change (%, negative = inhibition) at 10uM"
1,CC1CCc2c(C(=O)NCc3ccco3)csc2C1 (stereo not shown),-8.96%
2,O=C(/C=C/c1ccc(Cl)cc1)N1CCN(c2ccc(Cl)cc2[N+](=O)[O-])CC1,-92.9%
3,CCOc1ccccc1N(C(=O)c1snc(C(N)=O)c1N)C(C(=O)NCCC(C)C)c1ccco1 (stereo not shown),-22.2%
4,Cc1ccc(-c2noc(CSc3ccccc3)n2)cc1,10.2%
5,Cc1ccc(C(=O)c2c3ccc([N+](=O)[O-])cc3[n+]([O-])n2CCC[NH3+])cc1.O=C([O-])C(F)(F)F,-65.4%
6,Cc1ccccc1OCC(O)CN1C(=O)c2ccccc2C1=O (stereo not shown),4.28%
7,CC(C)=CCCC(C)CN1CCC(N2CCC(C(=O)N3CCOCC3)CC2)CC1 (stereo not shown),-60.4%
8,CCn1cc([N+](=O)[O-])c(C(=O)Nc2ccc3c(c2)OCCO3)n1,-9.69%
9,Cc1ccccc1NC(=S)/C(=C(\[O-])c1ccc(C)c([N+](=O)[O-])c1)[n+]1ccccc1,-1.7%
10,COCCOC(=O)c1c(C)oc2ccc(NS(=O)(=O)c3cccs3)cc12,-51.4%
11,CCCCCCCC(=O)N1c2ccccc2NC(=O)C1CC(=O)Nc1ccc(C(=O)O)cc1 (stereo not shown),13.6%
12,COc1ccc(NC(=O)NNC(=O)c2ccc(Cl)cc2Cl)cc1OC,13%
13,O=C(Nc1cccc(F)c1)N1CCN(C/C=C/c2ccccc2)CC1,-59%
14,Cc1ccc(CN2CCC(n3nccc3NC(=O)CCCc3ccccc3)CC2)o1,-20.5%
15,CN(C)S(=O)(=O)c1ccc(Cl)c(C(=O)NC2CCCCCCC2)c1,7.33%
16,CCc1ccc(NS(=O)(=O)c2cc3[nH]c(=O)c(=O)[nH]c3cc2C)cc1,9.15%
17,CCOC(=O)c1cn(CC(=O)Nc2ccc(OC)cc2OC)nn1,9.07%
18,CCOc1cc(N2CCOCC2)c(OCC)cc1NC(=O)CN1C(=O)NC2(CCCCC2)C1=O,-69.7%
19,CC(C)=CCCC(C)CN1CCC(N2CCC(C(=O)N3CCCC3)CC2)CC1 (stereo not shown),-74.8%
20,O=c1c2ccccc2nc2n1CCO2,10.2%
21,CN(CCOc1ccccc1)C(=O)C1CCC(=O)N(CCc2ccc(Cl)cc2)C1 (stereo not shown),-84.9%
22,Cc1ccc(-c2ccc(=O)n(CCC(=O)NCCN3CCCCC3C)n2)cc1 (stereo not shown),-58.7%
